Test systems include T-47D breast; BT-549 breast; MDA-MB-435 melanoma; SW-620 colon; MCF7 breast; HCT-116 colon; HCC-2998 colon; KM12 colon.
Common to all, as to assay: NCI-60 one-dose screen, 48 h (100 = growth as untreated, 0 = no growth, -100 = all killed)
Holding throughout (details): 10 µM unless noted

The structures appear in SMILES notation. About 83,000 compounds went through this panel and 20% of them were active in at least one assay; those are over-represented in the sample as a whole.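 48-hour exposure, single concentration, 96-well plates; percent growth endpoint where 0 means no net growth. Active: below 10.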 Unmarked numbers belong to inactive results. Calls of active or inactive are those of the source.

For `Cc1cc(C)c(S(=O)(=O)Oc2ccccc2[N+](=O)[O-])c(C)c1`, the growth is 38.8% with T-47D breast; 40.6% in the assay with BT-549 breast; -2.54% (active) in the assay with MDA-MB-435 melanoma; 8.04% (active) in the assay with SW-620 colon; 13.3% in the assay with MCF7 breast; 19.7% with HCT-116 colon. Further, the growth in the assay on HCC-2998 colon is 32.1%; with KM12 colon it was 23%.

Regarding `Cc1cc(C(=O)/C=C/c2ccc[nH]2)ccc1-n1ccc(C(F)(F)F)n1`, the growth in the assay with T-47D breast was 85%; in the assay with BT-549 breast it was -35% (active); in the assay with MDA-MB-435 melanoma it was 97.4%; with SW-620 colon, 96.6%; in the assay with MCF7 breast, 82.7%; in the assay on HCT-116 colon, 88.5%. The growth in the assay with HCC-2998 colon is 108%; in the assay on KM12 colon, -14% (active).

Turning to `CCOC(=O)CCN(CC(C)C)C(=S)Nc1ccccc1`, the growth was 105% with T-47D breast; 106% with BT-549 breast; 102% in the assay on MDA-MB-435 melanoma; 107% in the assay on SW-620 colon; 98.8% with MCF7 breast; 95.9% in the assay with HCT-116 colon. Besides, the growth was 108% in the assay on HCC-2998 colon and 104% with KM12 colon.

Regarding `COC(=O)C(OC(C)=O)C(OC(C)=O)c1ccc(OC)c(OC)c1` (stereo not given), the growth was 75.4% in the assay on T-47D breast; 104% in the assay with BT-549 breast; 106% in the assay with MDA-MB-435 melanoma; 118% in the assay with SW-620 colon; 85.4% in the assay on MCF7 breast; 81.8% with HCT-116 colon. The growth with HCC-2998 colon was 108%; in the assay on KM12 colon it was 102%.

On to `O=C1Nc2cc(-c3cccc([N+](=O)[O-])c3)ccc2/C1=C/c1ccc[nH]1`, for which the growth is -10.6% (active) in the assay on T-47D breast; 23% with BT-549 breast; 97.7% in the assay with MDA-MB-435 melanoma; 93.3% in the assay on SW-620 colon; 16% in the assay on MCF7 breast; 97.9% in the assay with HCT-116 colon. For the same compound, the growth in the assay with HCC-2998 colon was 61%; with KM12 colon it was 46.7%.

`CC(=O)OC[C@]12CC[C@@H](C(=O)CBr)[C@@H]1[C@H]1CC[C@@H]3[C@@]4(C)CC[C@H](OC(C)=O)C(C)(C)[C@@H]4CC[C@@]3(C)[C@]1(C)CC2`: the growth in the assay on T-47D breast was 85.3%; with BT-549 breast, 84%; in the assay with MDA-MB-435 melanoma, 93.3%; in the assay on SW-620 colon, 100%; in the assay with MCF7 breast, 89%; in the assay with HCT-116 colon, 88.2%. The growth in the assay with HCC-2998 colon is 111%; with KM12 colon, 97.7%.

As for `O=C(CNCCN1CCOCC1)N1c2cccc3cccc(c23)N(C(=O)CNCCN2CCOCC2)C1c1cn(-c2ccccc2)nc1-c1cccc([N+](=O)[O-])c1`, the growth with T-47D breast is 77.6%; in the assay with BT-549 breast it was 89.7%; in the assay on MDA-MB-435 melanoma, 80.1%; in the assay on SW-620 colon, 83.2%; in the assay with MCF7 breast it was 36.9%; in the assay with HCT-116 colon, 50.7%. For the same compound, the growth in the assay with HCC-2998 colon is 35.4%; with KM12 colon, 98.8%.

Take `Oc1cccc(CCc2ccc(Oc3cc(CCc4cccc(O)c4)cc(O)c3O)cc2)c1`: the growth in the assay with T-47D breast was 73%; in the assay with BT-549 breast, 82%; in the assay on MDA-MB-435 melanoma it was 68.6%; with SW-620 colon it was 79%; in the assay with MCF7 breast, 77.8%; with HCT-116 colon, 73.2%. In addition, the growth in the assay with HCC-2998 colon is 92%; in the assay with KM12 colon, 81.5%.

Turning to `CCOC(=O)c1cc(C(=O)c2ccc(OC)cc2)n2ccc(/C=C/c3cc[n+](CC(=O)c4ccc(OC)cc4)cc3)cc12`, the growth with T-47D breast was 36.3%; in the assay on BT-549 breast, 86%; with MDA-MB-435 melanoma it was 77%; in the assay on SW-620 colon, 5.72% (active); in the assay on MCF7 breast it was -62.6% (active); in the assay with HCT-116 colon, 3.01% (active). Also, the growth in the assay with HCC-2998 colon was 36.7%; with KM12 colon, 91.9%.

Regarding `O=C1NN(C(=O)c2ccccc2)C(c2ccc(Cl)c(Cl)c2)=C/C1=C\c1ccc([N+](=O)[O-])cc1`, the growth with T-47D breast is 76.7%; with BT-549 breast, 52.4%; with MDA-MB-435 melanoma, 86.5%; with SW-620 colon it was 42.9%; with MCF7 breast, 83.6%; in the assay on HCT-116 colon, 90.7%. In addition, the growth in the assay with HCC-2998 colon was 44.6%; with KM12 colon, 51.7%.

As for `N#Cc1c(-c2cccc([N+](=O)[O-])c2)nc(SCC(=O)c2ccc(Cl)cc2)[nH]c1=O`, the growth is 105% in the assay on T-47D breast; 99.7% in the assay on BT-549 breast; 100% with MDA-MB-435 melanoma; 98.4% in the assay with SW-620 colon; 105% in the assay with MCF7 breast; 105% in the assay with HCT-116 colon. The growth was 106% in the assay on HCC-2998 colon and 99.4% with KM12 colon.

Take `CCOC(=O)Nc1ccc(-c2ccc3c(c2)NC(=O)/C3=C\c2ccc[nH]2)cc1`: the growth with T-47D breast was 6.7% (active); in the assay on BT-549 breast, 56.4%; in the assay on MDA-MB-435 melanoma, 102%; with SW-620 colon it was 113%; in the assay with MCF7 breast, 10%; in the assay with HCT-116 colon, 107%. The results for the growth in the assay on HCC-2998 colon and with KM12 colon were 85.8% and 63.6%, respectively.

Turning to `OCc1cnccc1NCCCCOc1ccc(Oc2ccccc2)cc1`, the growth with T-47D breast was 35.4%; in the assay on BT-549 breast it was 62.6%; in the assay on MDA-MB-435 melanoma, 59.9%; with SW-620 colon it was 49.2%; in the assay on MCF7 breast it was 33.2%; in the assay on HCT-116 colon it was 31.3%. For the same compound, the growth with HCC-2998 colon is 89.6%; with KM12 colon it was 64.8%.

Turning to `CCCOc1ccc(/C=N/Nc2cc(C)nc3ccc(Cl)cc23)cc1`, the growth in the assay on T-47D breast is 45.9%; in the assay with BT-549 breast, 102%; with MDA-MB-435 melanoma it was -40.4% (active); in the assay with SW-620 colon, -75.5% (active); in the assay with MCF7 breast, -20.5% (active); in the assay on HCT-116 colon, -74.8% (active). In addition, the growth is -39.9% (active) in the assay on HCC-2998 colon and 16.5% in the assay with KM12 colon.

In the case of `CCNC(=O)Oc1ccc(/C(=C(\C)c2ccccc2)c2ccc(OCCCN(C)C)cc2)cc1`, the growth in the assay with T-47D breast is 45.6%; in the assay on BT-549 breast, 70.7%; in the assay on MDA-MB-435 melanoma it was 69.6%; with SW-620 colon, 94.5%; in the assay on MCF7 breast it was 27%; in the assay with HCT-116 colon it was 48.8%. Also, the results for the growth with HCC-2998 colon and in the assay on KM12 colon were 67.9% and 65.8%, respectively.
